Among the data in the supplement of paper PMC12819154, “High-throughput peptide-centric local stability assay extends protein–ligand identification to membrane proteins, tissues and bacteria” (Nature Structural & Molecular Biology, 2025) are log2 fold change values, retold here.

Compound in the assay: CN[C@@H]1C[C@H]2O[C@@](C)([C@@H]1OC)n1c3ccccc3c3c4c(c5c6ccccc6n2c5c31)C(=O)NC4 [staurosporine]
Nature of the assay: log2 fold change of tryptic peptide abundance, ligand vs vehicle (limited proteolysis) (log2 ratio); higher = more trypsin-susceptible (destabilized). As to conditions: ligand concentration: 20 uM; sample: K562 cleared lysate; digestion: 4 min, 22 C (HT-PELSA RT4min, Orbitrap Astral).

UniProt Q06830, sequence (Q06830 whole entry): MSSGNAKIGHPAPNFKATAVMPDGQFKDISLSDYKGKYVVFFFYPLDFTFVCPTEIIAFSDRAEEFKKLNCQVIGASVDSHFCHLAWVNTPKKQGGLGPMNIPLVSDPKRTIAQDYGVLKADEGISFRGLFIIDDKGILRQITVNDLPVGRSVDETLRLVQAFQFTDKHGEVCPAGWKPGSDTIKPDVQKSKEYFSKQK
UniProt Q9BZF3, sequence (Q9BZF3 whole entry): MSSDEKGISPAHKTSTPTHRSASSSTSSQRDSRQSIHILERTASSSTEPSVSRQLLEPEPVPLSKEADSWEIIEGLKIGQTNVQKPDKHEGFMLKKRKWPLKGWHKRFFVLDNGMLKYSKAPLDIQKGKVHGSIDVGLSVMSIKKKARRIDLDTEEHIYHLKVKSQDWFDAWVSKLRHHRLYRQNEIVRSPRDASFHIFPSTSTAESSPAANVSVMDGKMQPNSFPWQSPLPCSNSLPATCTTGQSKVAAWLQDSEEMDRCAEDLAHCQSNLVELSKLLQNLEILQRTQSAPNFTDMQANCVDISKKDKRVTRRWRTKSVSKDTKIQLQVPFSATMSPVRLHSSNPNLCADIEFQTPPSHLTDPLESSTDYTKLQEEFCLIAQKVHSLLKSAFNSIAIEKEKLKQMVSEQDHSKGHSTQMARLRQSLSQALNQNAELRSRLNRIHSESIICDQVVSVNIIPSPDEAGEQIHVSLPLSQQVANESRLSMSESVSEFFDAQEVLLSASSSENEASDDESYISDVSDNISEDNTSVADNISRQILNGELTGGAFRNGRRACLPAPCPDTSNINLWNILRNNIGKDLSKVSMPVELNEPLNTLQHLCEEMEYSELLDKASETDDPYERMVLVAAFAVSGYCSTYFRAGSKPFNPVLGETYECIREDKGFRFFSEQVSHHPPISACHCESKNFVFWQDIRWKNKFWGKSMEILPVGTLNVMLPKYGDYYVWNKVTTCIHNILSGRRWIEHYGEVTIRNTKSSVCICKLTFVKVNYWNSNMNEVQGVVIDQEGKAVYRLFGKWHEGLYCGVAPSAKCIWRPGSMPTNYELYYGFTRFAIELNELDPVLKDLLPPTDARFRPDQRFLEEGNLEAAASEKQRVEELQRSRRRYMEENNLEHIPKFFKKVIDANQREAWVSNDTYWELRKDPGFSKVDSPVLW
UniProt Q8IYB3, sequence (Q8IYB3 whole entry): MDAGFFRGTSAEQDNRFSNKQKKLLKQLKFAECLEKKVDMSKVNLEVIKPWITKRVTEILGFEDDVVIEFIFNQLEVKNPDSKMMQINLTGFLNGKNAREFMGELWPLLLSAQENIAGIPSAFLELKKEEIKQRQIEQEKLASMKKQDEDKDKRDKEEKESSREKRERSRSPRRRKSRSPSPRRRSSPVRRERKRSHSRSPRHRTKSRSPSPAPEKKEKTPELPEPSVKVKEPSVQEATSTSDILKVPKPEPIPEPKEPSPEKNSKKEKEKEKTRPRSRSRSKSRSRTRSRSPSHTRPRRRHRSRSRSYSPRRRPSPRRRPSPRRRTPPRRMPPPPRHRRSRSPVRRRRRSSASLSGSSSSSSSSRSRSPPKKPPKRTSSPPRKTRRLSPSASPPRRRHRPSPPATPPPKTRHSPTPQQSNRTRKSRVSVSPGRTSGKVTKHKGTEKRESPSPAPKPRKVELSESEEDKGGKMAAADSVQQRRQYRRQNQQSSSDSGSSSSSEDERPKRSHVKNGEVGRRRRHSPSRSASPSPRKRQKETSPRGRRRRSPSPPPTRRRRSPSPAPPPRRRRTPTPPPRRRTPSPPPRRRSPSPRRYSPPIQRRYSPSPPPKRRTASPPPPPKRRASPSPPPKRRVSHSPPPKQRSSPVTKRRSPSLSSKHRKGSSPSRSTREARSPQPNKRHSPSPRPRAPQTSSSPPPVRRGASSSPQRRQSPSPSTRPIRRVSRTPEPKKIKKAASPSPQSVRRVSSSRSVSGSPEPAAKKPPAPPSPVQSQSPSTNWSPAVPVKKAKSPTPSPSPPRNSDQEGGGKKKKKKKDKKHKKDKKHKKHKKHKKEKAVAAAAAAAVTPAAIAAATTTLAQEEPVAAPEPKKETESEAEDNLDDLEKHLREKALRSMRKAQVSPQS
UniProt Q99759, sequence (Q99759 whole entry): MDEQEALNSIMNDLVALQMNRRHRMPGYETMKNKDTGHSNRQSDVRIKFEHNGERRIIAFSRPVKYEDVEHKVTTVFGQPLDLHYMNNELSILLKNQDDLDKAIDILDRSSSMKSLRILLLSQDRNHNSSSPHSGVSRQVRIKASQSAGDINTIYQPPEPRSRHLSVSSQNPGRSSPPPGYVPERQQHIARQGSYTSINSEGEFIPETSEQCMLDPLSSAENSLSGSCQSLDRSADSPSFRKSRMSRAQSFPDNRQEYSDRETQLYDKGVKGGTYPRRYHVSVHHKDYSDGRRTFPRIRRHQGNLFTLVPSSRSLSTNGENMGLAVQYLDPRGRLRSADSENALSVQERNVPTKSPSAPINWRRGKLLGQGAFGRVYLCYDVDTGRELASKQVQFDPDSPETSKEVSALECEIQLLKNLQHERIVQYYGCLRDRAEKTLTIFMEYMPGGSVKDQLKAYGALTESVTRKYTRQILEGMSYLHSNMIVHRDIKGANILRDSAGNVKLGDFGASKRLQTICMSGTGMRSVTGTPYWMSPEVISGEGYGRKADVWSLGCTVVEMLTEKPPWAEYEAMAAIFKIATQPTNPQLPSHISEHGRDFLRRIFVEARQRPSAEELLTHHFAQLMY
UniProt Q15349, sequence (Q15349 whole entry): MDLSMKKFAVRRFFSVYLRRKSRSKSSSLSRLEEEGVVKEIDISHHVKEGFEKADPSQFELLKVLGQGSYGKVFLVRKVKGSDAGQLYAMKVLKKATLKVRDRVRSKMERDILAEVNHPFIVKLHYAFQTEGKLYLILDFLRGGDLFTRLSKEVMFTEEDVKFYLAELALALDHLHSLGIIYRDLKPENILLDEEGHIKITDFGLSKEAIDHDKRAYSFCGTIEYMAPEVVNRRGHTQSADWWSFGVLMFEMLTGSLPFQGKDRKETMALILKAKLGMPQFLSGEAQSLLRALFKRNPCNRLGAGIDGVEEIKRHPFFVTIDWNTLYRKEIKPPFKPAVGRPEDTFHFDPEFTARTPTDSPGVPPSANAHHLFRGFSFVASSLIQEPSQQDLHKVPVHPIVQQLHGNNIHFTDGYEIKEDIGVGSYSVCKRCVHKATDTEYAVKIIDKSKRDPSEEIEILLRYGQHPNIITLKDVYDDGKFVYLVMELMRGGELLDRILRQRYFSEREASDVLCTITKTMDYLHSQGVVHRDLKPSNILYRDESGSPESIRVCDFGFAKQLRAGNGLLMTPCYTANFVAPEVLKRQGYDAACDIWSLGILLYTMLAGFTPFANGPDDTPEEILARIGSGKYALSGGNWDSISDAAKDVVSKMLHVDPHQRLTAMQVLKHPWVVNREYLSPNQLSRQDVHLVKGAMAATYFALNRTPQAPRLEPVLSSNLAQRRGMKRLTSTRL
UniProt P0DMV8, sequence (P0DMV8 whole entry, looked up): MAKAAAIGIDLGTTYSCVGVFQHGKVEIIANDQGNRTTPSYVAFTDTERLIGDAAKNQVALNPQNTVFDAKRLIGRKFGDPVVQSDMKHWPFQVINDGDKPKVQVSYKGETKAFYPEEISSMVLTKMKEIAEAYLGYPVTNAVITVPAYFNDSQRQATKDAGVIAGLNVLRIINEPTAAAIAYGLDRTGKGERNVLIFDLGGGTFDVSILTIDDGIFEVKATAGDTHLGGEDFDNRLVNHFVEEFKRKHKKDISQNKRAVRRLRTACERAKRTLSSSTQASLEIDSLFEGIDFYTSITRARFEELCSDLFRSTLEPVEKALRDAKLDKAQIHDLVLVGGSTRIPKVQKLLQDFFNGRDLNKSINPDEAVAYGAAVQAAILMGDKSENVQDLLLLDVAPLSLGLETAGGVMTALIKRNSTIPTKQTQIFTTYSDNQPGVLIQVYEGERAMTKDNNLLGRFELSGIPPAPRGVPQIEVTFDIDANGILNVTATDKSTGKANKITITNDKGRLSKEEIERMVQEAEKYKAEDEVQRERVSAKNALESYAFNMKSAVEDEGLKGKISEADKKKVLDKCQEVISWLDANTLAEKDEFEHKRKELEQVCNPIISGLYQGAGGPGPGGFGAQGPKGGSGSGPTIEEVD
UniProt Q9BZL6, sequence (Q9BZL6 whole entry): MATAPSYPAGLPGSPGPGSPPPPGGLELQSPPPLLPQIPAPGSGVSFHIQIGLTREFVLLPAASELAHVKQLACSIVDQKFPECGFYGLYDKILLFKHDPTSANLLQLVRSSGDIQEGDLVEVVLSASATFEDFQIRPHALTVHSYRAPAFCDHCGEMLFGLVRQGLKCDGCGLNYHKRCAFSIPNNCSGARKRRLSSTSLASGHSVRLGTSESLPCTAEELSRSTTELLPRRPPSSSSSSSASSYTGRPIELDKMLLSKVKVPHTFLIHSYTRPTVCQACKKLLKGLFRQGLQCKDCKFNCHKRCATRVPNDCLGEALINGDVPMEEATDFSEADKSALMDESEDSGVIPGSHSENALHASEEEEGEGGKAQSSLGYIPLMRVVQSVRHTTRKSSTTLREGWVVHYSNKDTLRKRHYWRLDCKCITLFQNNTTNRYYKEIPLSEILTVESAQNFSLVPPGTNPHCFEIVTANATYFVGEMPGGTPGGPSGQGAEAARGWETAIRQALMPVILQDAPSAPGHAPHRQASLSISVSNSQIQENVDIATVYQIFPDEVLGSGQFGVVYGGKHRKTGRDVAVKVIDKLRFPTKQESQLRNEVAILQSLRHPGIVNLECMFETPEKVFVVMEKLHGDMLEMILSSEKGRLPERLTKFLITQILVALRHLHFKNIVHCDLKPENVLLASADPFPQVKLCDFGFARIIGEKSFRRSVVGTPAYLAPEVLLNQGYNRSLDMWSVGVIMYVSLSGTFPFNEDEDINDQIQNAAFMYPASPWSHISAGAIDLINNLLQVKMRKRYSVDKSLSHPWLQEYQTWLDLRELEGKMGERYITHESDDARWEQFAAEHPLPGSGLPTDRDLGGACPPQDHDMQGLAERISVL

On to “UniProt Q99759 (peptide sequence: SPSAPINWR, peptide start residue: 355)”, for which the log2 fold change is -2.28.
As for “AK2 (peptide sequence: NLETPLCK, peptide start residue: 86) (UniProt P54819)”, the log2 fold change was 0.399.
The same measure for “PRDX1 (peptide sequence: KQGGLGPMNIPLVSDPKR, peptide start residue: 93) (UniProt Q06830)”: 0.253; for “HERC1 (peptide sequence: VMTCVWCNKK, peptide start residue: 3431) (UniProt Q15751)”: 0.958; for “RPS17 (peptide sequence: NKIAGYVTHLMK, peptide start residue: 48) (UniProt P08708)”: 0.59.
“PRKD2 (peptide sequence: LSSTSLASGHSVR, peptide start residue: 196) (UniProt Q9BZL6)”: the log2 fold change stood at 1.18.
Consider “SRRM1 (peptide sequence: KETESEAEDNLDDLEK, peptide start residue: 870) (UniProt Q8IYB3)”, for which the log2 fold change came to 1.54.
The figure for “RPS6KA2 (peptide sequence: ADPSQFELLK, peptide start residue: 63) (UniProt Q15349)” is -1.
“OSBPL6 (peptide sequence: NFVFWQDIR, peptide start residue: 687) (UniProt Q9BZF3)”: the log2 fold change was -1.81.
Turning to “UniProt P0DMV8 (peptide sequence: LLQDFFNGR, peptide start residue: 349)”, the log2 fold change worked out at 0.293.
Turning to “ULK1 (peptide sequence: LFLQQIAGAMR, peptide start residue: 117) (UniProt O75385)”, the log2 fold change was -1.62.
